From PubChem BioAssay come the findings set out here.

Several values for one entry are separate records, joined by “and”; a condition that tells them apart may be missing. Equal values may be shown once. Inconclusive results are not listed. A number with no mark means an inactive call. Activity calls are given as the source filed them. Cut-off read from the data, not from the text of the source, unless noted: active = percent of DMSO control GFP below about 86%; inactive = the rest, inconclusive results apart.

The nature of the first experiment: yeast TOR pathway RPL19A-GFP modulators, primary screen, cell-based, S. cerevisiae, multiplex flow cytometry (AID 1862).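 Note: lower values mimic rapamycin by blocking the RPL19A rise seen in DMSO cells.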 As to conditions: S. cerevisiae RPL19A-GFP strain, flow cytometry fluorescence, 3 h; at 10 µM; active compounds read low.
For the molecule `COc1cc(C2NCCc3c2[nH]c2ccccc32)ccc1OC(C)C` (stereo not given), the percent of DMSO control GFP was 105%.
For the molecule `O=C(CSCc1ccccc1)NCCCN1CCOCC1`, the percent of DMSO control GFP is 97.9%.
Consider `O=C(N1CCCCC1)C1(c2ccccc2)CCOCC1`, for which the percent of DMSO control GFP is 99.3%.
Consider `CCCC(=O)O[C@]1(C(=O)COC(C)=O)CC[C@H]2[C@@H]3C[C@H](F)C4=CC(=O)C=C[C@]4(C)[C@@]3(F)[C@@H](O)C[C@@]21C`, for which the percent of DMSO control GFP was 96.9%.
Same read-out and setting: the figure for `O=c1ccc2c(o1)/C(=C/C=C(Cl)Cl)CCC2` is 101%; for `COc1cc(Cc2cnc(N)nc2N)cc(OC)c1OC` it is 100% and 102%; for `O=C(CC(NC(=O)OCc1ccccc1)C(=O)O)OCc1ccccc1` (stereo not given) it is 106%.
On the same count and under the same terms, the figure for `O=c1c(-c2ccccc2)c(O)c2cccc3c2n1CCC3` is 99.7%; for `O=C(O)C1CCN(C(=O)COc2ccc3c4c(c(=O)oc3c2)CCC4)CC1` it is 105%.
Still for that read-out and setting: the figure for `CCOC(=O)c1cccc(P(C)(C)=O)c1` is 103%; for `O=C(O)c1cc2cc(F)ccc2[nH]1` it is 101%; for `O=C(O)c1ccccc1C(=O)OCCCCOC(=O)c1ccccc1C(=O)O` it is 104%.
Consider `Cn1nc(-c2ccc(Cl)cc2)nc2c(=O)n(C)c(=O)nc1-2`, for which the percent of DMSO control GFP was 74.2% (active).
Same read-out and setting: for `O=c1[nH]c(=O)n([C@H]2C[C@H](O)[C@@H](CO)O2)cc1C(F)(F)F` the value was 103%; for `COc1ccc(-c2cc(C(=O)N3CCOCC3)c3cc(C)ccc3n2)cc1`, 91.1%; for `Cc1ccc2c(c1)c1c3n2CCCN(Cc2ccccc2)C3CCC1` (stereo not given), 100%.
As to `CCCCCCCC(=O)OCC(O)CO` (stereo not given), the percent of DMSO control GFP was 108%.
On the same count and under the same terms, the figure for `S=C(c1ccc2c(c1)OCO2)N1CCCCC1` is 101%; for `COc1cc2cc(C)nc(Cc3cccc4ccccc34)c2cc1OC` it is 102%; for `CCn1cc(C(=O)O)c(=O)c2ccc(C)nc21` it is 99.5%.
Still for that read-out and setting: for `c1coc(-c2nnc3n2C2(CCCC2)Cc2ccccc2-3)c1` the value was 94.2%.
For `COc1ccc(Cc2noc(CN(C)CCN3CCc4ccccc4C3)n2)cc1OC`, the percent of DMSO control GFP is 103%.
Still for that read-out and setting: the figure for `CC1(C)c2ccccc2N2CC(=O)NC21/C=C/c1ccco1` (stereo not given) is 101%; for `CC12CC(c3ccccc3O1)C(C(=O)N1CCOCC1)C(=O)N2` (stereo not given) it is 100%; for `O=C1CC(c2ccc(OCCCCCOc3ccc(C4CC(=O)NC4=O)cc3)cc2)C(=O)N1` (stereo not given) it is 105%.
Same read-out and setting: for `O=c1[nH]c(=O)n(C2CCCO2)cc1F` (stereo not given) the value was 93.5%.
In the case of `NC(N)=NC(=O)Cc1c(Cl)cccc1Cl`, the percent of DMSO control GFP is 103%.
On the same count and under the same terms, the figure for `CCOC(=O)Cn1c(C)cc(=O)c2ccccc21` is 97.6%; for `Cc1ccc(C(=O)Nc2ccccc2C(=O)NC(C(=O)O)C(C)C)cc1` (stereo not given) it is 96.7%.
On the same count and under the same terms, the figure for `Cc1cc(O)c2/c(=N\N)c(-c3csc(C)n3)coc2c1` is 105%.
Take `O=C(CN1C(=O)/C(=C/c2cccc(Br)c2)SC1=S)Nc1cccnc1`: the percent of DMSO control GFP was 101%.
As to `COc1ccc2[nH]c(CN3CCN(CC(C)C)C(CCO)C3)c(C)c2c1` (stereo not given), the percent of DMSO control GFP was 98.8%.
Same read-out and setting: the figure for `CC[N+](C)(C)c1cccc(O)c1` is 103%; for `COc1cccc2c(=O)c(C/C=C(/C)Cl)c(C)[nH]c12` it is 107%.
Same read-out and setting: the figure for `O=C(N/N=C/c1ccc([N+](=O)[O-])o1)c1ccc(O)cc1` is 103%.
Take `CC(=O)N1CCn2c3c(c4cc(C)ccc42)CCCC31` (stereo not given): the percent of DMSO control GFP is 99.7%.
Take `Cc1ccc(CN2CCN(CCCc3ccccc3)CC2CCO)cc1` (stereo not given): the percent of DMSO control GFP was 103%.
Same read-out and setting: for `CCC(C(=O)Nc1ccc2c(c1)OCCO2)c1ccccc1` (stereo not given) the value was 103%; for `CN(C)CCC=C1c2ccccc2CCc2ccccc21`, 93.9%; for `CN(C)c1ccc(CNCCC(Cc2ccccc2)c2ccco2)cc1` (stereo not given), 101%.

Another experiment is described as follows: modulators of MEP2-GFP levels in yeast, primary screen, S. cerevisiae, multiplex flow cytometry (AID 1867;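 active = GFP response, as percent of the DMSO control, above the screen-wide mean plus 3 SD, about 139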;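 note: median GFP channel fluorescence of barcode-gated MEP2-GFP cells measured by flow cytometry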). As to conditions: S. cerevisiae MEP2-GFP strain, 3 h, at 10 µM, active compounds read high, 100% means same as DMSO wells. (In flow cytometry, cells or beads pass a laser one at a time.)
For `COc1cc(C2NCCc3c2[nH]c2ccccc32)ccc1OC(C)C` (stereo not given), the GFP response vs DMSO is 103%.
On the same count and under the same terms, the figure for `O=C(CSCc1ccccc1)NCCCN1CCOCC1` is 106%.
For `O=C(N1CCCCC1)C1(c2ccccc2)CCOCC1`, the GFP response vs DMSO is 103%.
The same measure, in the same setting: the figure for `CCCC(=O)O[C@]1(C(=O)COC(C)=O)CC[C@H]2[C@@H]3C[C@H](F)C4=CC(=O)C=C[C@]4(C)[C@@]3(F)[C@@H](O)C[C@@]21C` is 114%.
Still for that read-out and setting: for `O=c1ccc2c(o1)/C(=C/C=C(Cl)Cl)CCC2` the value was 101%.
On the same count and under the same terms, the figure for `COc1cc(Cc2cnc(N)nc2N)cc(OC)c1OC` is 95.1% and 101%.
Turning to `O=C(CC(NC(=O)OCc1ccccc1)C(=O)O)OCc1ccccc1` (stereo not given), the GFP response vs DMSO is 99.3%.
Take `O=c1c(-c2ccccc2)c(O)c2cccc3c2n1CCC3`: the GFP response vs DMSO is 104%.
Regarding `O=C(O)C1CCN(C(=O)COc2ccc3c4c(c(=O)oc3c2)CCC4)CC1`, the GFP response vs DMSO was 105%.
The same measure, in the same setting: for `CCOC(=O)c1cccc(P(C)(C)=O)c1` the value was 97.2%; for `O=C(O)c1cc2cc(F)ccc2[nH]1`, 101%; for `O=C(O)c1ccccc1C(=O)OCCCCOC(=O)c1ccccc1C(=O)O`, 85.6%.
The same measure, in the same setting: the figure for `Cn1nc(-c2ccc(Cl)cc2)nc2c(=O)n(C)c(=O)nc1-2` is 138%; for `O=c1[nH]c(=O)n([C@H]2C[C@H](O)[C@@H](CO)O2)cc1C(F)(F)F` it is 101%; for `COc1ccc(-c2cc(C(=O)N3CCOCC3)c3cc(C)ccc3n2)cc1` it is 102%.
The same measure, in the same setting: for `Cc1ccc2c(c1)c1c3n2CCCN(Cc2ccccc2)C3CCC1` (stereo not given) the value was 104%.
Turning to `CCCCCCCC(=O)OCC(O)CO` (stereo not given), the GFP response vs DMSO is 103%.
`S=C(c1ccc2c(c1)OCO2)N1CCCCC1`: the GFP response vs DMSO is 104%.
Still for that read-out and setting: the figure for `COc1cc2cc(C)nc(Cc3cccc4ccccc34)c2cc1OC` is 105%; for `CCn1cc(C(=O)O)c(=O)c2ccc(C)nc21` it is 98.7%.
Same read-out and setting: for `c1coc(-c2nnc3n2C2(CCCC2)Cc2ccccc2-3)c1` the value was 114%; for `COc1ccc(Cc2noc(CN(C)CCN3CCc4ccccc4C3)n2)cc1OC`, 105%; for `CC1(C)c2ccccc2N2CC(=O)NC21/C=C/c1ccco1` (stereo not given), 113%.
Still for that read-out and setting: for `CC12CC(c3ccccc3O1)C(C(=O)N1CCOCC1)C(=O)N2` (stereo not given) the value was 103%; for `O=C1CC(c2ccc(OCCCCCOc3ccc(C4CC(=O)NC4=O)cc3)cc2)C(=O)N1` (stereo not given), 98.3%; for `O=c1[nH]c(=O)n(C2CCCO2)cc1F` (stereo not given), 117%.
As for `NC(N)=NC(=O)Cc1c(Cl)cccc1Cl`, the GFP response vs DMSO is 110%.
On the same count and under the same terms, the figure for `CCOC(=O)Cn1c(C)cc(=O)c2ccccc21` is 114%; for `Cc1ccc(C(=O)Nc2ccccc2C(=O)NC(C(=O)O)C(C)C)cc1` (stereo not given) it is 109%; for `Cc1cc(O)c2/c(=N\N)c(-c3csc(C)n3)coc2c1` it is 107%.
Consider `O=C(CN1C(=O)/C(=C/c2cccc(Br)c2)SC1=S)Nc1cccnc1`, for which the GFP response vs DMSO is 105%.
For the molecule `COc1ccc2[nH]c(CN3CCN(CC(C)C)C(CCO)C3)c(C)c2c1` (stereo not given), the GFP response vs DMSO was 105%.
For `CC[N+](C)(C)c1cccc(O)c1`, the GFP response vs DMSO is 99.3%.
Still for that read-out and setting: for `COc1cccc2c(=O)c(C/C=C(/C)Cl)c(C)[nH]c12` the value was 103%; for `O=C(N/N=C/c1ccc([N+](=O)[O-])o1)c1ccc(O)cc1`, 118%; for `CC(=O)N1CCn2c3c(c4cc(C)ccc42)CCCC31` (stereo not given), 102%.
Take `Cc1ccc(CN2CCN(CCCc3ccccc3)CC2CCO)cc1` (stereo not given): the GFP response vs DMSO is 104%.
Regarding `CCC(C(=O)Nc1ccc2c(c1)OCCO2)c1ccccc1` (stereo not given), the GFP response vs DMSO is 103%.
On the same count and under the same terms, the figure for `CN(C)CCC=C1c2ccccc2CCc2ccccc21` is 105%; for `CN(C)c1ccc(CNCCC(Cc2ccccc2)c2ccco2)cc1` (stereo not given) it is 93.5%.
